Only a selection was taken, and hits are over-represented in it overall.
Shiga toxin inh: A qHTS for Small Molecule Inhibitors of Shiga Toxin. inhibition, % at 38.7 µM. Vero cells, Shiga toxin protein synthesis inhibition reporter. AID 2315, 2010. hit rate 9.2% among 290,000; in the data active = inhibition mostly above about 28%, no sharp cut-off; inactive = mostly below about 43%; also: 0% is about no effect
FBPA Giardia inh: qHTS Assay for Inhibitors of Fructose-1,6-bisphosphate Aldolase from Giardia Lamblia; Potency, µM (top dose mostly 59.6 µM), for inactives: at the highest dose activity, negative = inhibition, hits mostly inhibitors; purified Giardia FBPA; hit rate 0.71% among 290,000; also: potency is read from the fitted curve at half-maximal effect; % is scaled to controls: 0 for no effect and ±100 for the full control effect; nearly all actives have a fitted effect of over 55% in size
Target sequence (A8B2U2 whole entry, looked up): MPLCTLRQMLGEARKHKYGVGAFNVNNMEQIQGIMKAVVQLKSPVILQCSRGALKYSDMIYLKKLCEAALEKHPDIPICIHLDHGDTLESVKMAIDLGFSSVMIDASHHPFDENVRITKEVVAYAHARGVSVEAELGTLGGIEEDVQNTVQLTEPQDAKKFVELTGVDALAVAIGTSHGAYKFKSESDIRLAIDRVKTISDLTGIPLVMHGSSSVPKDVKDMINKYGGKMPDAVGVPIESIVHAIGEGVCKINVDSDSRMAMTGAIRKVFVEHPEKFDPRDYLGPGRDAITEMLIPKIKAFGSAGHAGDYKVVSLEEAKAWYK
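40 nM FBPA preincubated 10 min at RT with compound (up to 57.5 uM final), then substrate plus GAPDH/TPI/NAD/arsenate coupling and diaphorase/resazurin added. Fluorescence read after 20 min at RT, 525/598 nm.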
Sm TGR inh: qHTS Assay for the Inhibitors of Schistosoma Mansoni Peroxiredoxins | purified TGR, DTNB reduction, TNB absorbance 405 nm | AID 485364, 2010 | hit rate 3% among 360,000 | Potency, µM (series often up to 114 µM), for the others: top-dose activity change, negative = inhibition, usual class: inhibitors | Schistosoma mansoni thioredoxin glutathione reductase (TGR), Q962Y6; also: potency is read from the fitted curve at half-maximal effect; % is scaled to controls: 0 for no effect and ±100 for the full control effect; nearly all actives have a fitted effect of over 60% in size
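TGR 20 nM + NADPH 100 uM (dispensed conc.), cpd preinc 15 min RT; start with NADPH (500 uM addition) then DTNB (15 mM addition). Kinetic TNB absorbance, 405 nm filter. Four-parameter Hill fit across titration.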
LmPK inh: qHTS Assay for Inhibitors of Leishmania Mexicana Pyruvate Kinase (LmPK). hit rate 0.37% among 290,000. AID 1721, 2009. Q27686. Potency, µM (doses to about 57.5 µM), for the others: at the highest dose activity change, negative = inhibition, usual class: inhibitors. purified LmPK, Kinase-Glo ATP luminescence, 1 h; also: potency is read from the fitted curve at half-maximal effect; % is scaled to controls: 0 for no effect and ±100 for the full control effect
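qHTS format; LmPK 0.1 nM; substrates PEP 0.5 mM and ADP 0.1 mM. One-hour room-temperature incubation, then coupled luciferase luminescence; 0.5 nM enzyme wells mark activation.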
CHX counter: Cycloheximide Counterscreen for Small Molecule Inhibitors of Shiga Toxin; cell reporter, cycloheximide protein synthesis inhibition counterscreen; max response, %; hit rate 12% among 300,000; in the data active = max response mostly above about 13%, no sharp cut-off; inactive = mostly below about 14%; also: read at 38.3 µM for the half of the compounds with a filed dose; 0% is about no effect
TbPYK inhibitor: qHTS of Trypanosoma Brucei Inhibitors; TbPYK enzyme, Kinase-Glo Plus ATP luminescence, 45 min; Potency, µM (highest dose often 76.8 µM), for inactives: at the top dose activity, negative = inhibition, actives largely listed as inhibitors; hit rate 0.12% among 410,000; also: potency is read from the fitted curve at half-maximal effect; % is scaled to controls: 0 for no effect and ±100 for the full control effect; nearly all actives have a fitted effect of over 50% in size
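ADP (130 uM final) triggers the TbPYK reaction after compound addition; incubation is 45 min at room temperature. Kinase-Glo Plus is then added and luminescence imaged. Normalized data are fitted to concentration-effect curves.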
Numbers without * were called inactive; ? = inconclusive; nt = no result shown; [ ] = remark or other dose. Unless noted, calls follow the shape of the dose curve; as a rule, active = well fitted curve in the direction sought with a large enough effect; inconclusive = small, poorly fitted or top-dose-only effect, or another doubt; inactive = no such curve, though single readings can be large; an effect the other way counts as inactive or inconclusive.

SMILES	Shiga toxin inh	FBPA Giardia inh	Sm TGR inh	LmPK inh	CHX counter	TbPYK inhibitor
Cn1ccsc1=NC(=O)c1ccc(S(C)(=O)=O)cc1	36.7*	9.5%	-3.1%	-21.5%	14.0	-2.9%
O=C(NCC(c1cccnc1)N1CCc2ccccc21)c1ccc(F)cc1 (stereo not drawn)	nt	nt	-10.5%	nt	nt	-4.5%
CC(=O)Nc1ccc(NC(=O)Nc2ccccc2)cc1	64.1*	-7.5%	-28.9%	-0.9%	25.3*	-5.2%
O=C(Nc1ccc(N2CCCC2)cc1)C(Cl)c1ccccc1 (stereo not drawn)	70.4*	?	?	-18.9%	31.7*	?
CCOC(=O)C1=C(C)N=c2s/c(=C\c3ccncc3)c(=O)n2C1c1ccc2c(c1)OCO2 (stereo not drawn)	-13.4	-14.1%	-14.1%	0.8%	-3.3	-12.3%
CCN(Cc1cccc(F)c1)C(=O)c1ccc2ccccc2n1	62.0	-7.2%	-0.1%	2.6%	39.9*	-4.2%
Cc1ccc(S(=O)(=O)c2c(C)nn(-c3ccccc3)c2OC(=O)c2ccco2)cc1	3.4	23.8%	35.5µM*	0.7%	3.7	-11.0%
Cc1ccc2occ(C(c3nnnn3C3CCCC3)N3CCN(C(=O)c4ccco4)CC3)c(=O)c2c1 (stereo not drawn)	4.1	-0.3%	17.8µM*	-2.7%	-2.0	-2.3%
CSc1nc(-c2ccccc2)nn1S(=O)(=O)c1ccc(Cl)cc1	-4.3	-1.3%	-0.3%	7.2%	-2.3	-22.0%
C=CC[C@](C)(Nc1ccc(OC)cc1)C(=O)OCC	nt	-0.4%	nt	nt	nt	nt
CC1Cc2cc(S(=O)(=O)N(C)c3ccc(Br)cc3)ccc2N1C(=O)C1CC1 (stereo not drawn)	nt	nt	6.9%	nt	nt	-1.1%
COC(=O)N1N=C(c2ccc(Br)cc2)CC1(O)C(F)(F)F (stereo not drawn)	40.1*	2.4%	-0.4%	-6.2%	47.3*	-4.7%
CCOc1ccc(/C=N/NC(=O)c2ccncc2)cc1OC	nt	nt	nt	nt	nt	-1.8%
COC(=O)c1nn2c(C(F)(F)F)cc(-c3ccc(Br)o3)nc2c1Br	24.4	-0.5%	44.7µM*	4.6%	-4.2	?
O=C(COc1ccc(Cl)cc1Cl)NC(=O)N1CCOCC1	93.1*	-0.2%	-0.6%	-4.1%	34.7*	1.9%
COc1ccc(C(=O)Nc2ccc(C(=O)Nc3cccc(C)c3)cc2)cc1	-4.4	nt	0.0%	1.0%	-1.7	12.4%
COc1ccc(CC(=O)NNC(=O)c2ccccn2)cc1	64.4	17.6%	?	-3.5%	11.7*	2.9%
COc1ccc(C(=O)NNC(=O)Nc2ccc(C)cc2)cc1	16.0	-0.8%	-0.5%	-5.2%	-1.8	1.8%
COc1ccc(OC)c(C2C(C(=O)c3cccs3)=C(O)C(=O)N2c2cc(C)on2)c1 (stereo not drawn)	90.1*	?	-18.8%	1.8%	34.8*	2.9%
C/C(=N/Nc1cc(-c2ccccc2)nc(-c2ccccc2)n1)c1ccc(O)cc1	30.8	1.7%	2.4%	-6.7%	23.3*	-7.1%
N#Cc1ccc(Sc2ccccn2)c([N+](=O)[O-])c1	1.7	-17.3%	-5.8%	-14.8%	-0.4	-2.7%
CCN(C(=O)c1cc2c(s1)-c1ccccc1OC2)c1cc(Cl)ccc1OC	nt	nt	-1.9%	nt	nt	4.8%
Cc1ccccc1N1C(=O)NC(=O)/C(=C\c2cnn(-c3ccccc3)c2)C1=O	56.5*	-4.3%	1.4%	-0.9%	24.0*	?
Cc1cc2nc3ccc(=[N+](C)C)cc-3sc2cc1N	47.7*	?	?	14.1µM*	35.6*	?
O=C(Cc1cccs1)N/N=C/C=C/c1ccccc1	58.7*	-0.7%	-8.7%	4.6%	25.4*	11.4%
SMILES	Shiga toxin inh	FBPA Giardia inh	Sm TGR inh	LmPK inh	CHX counter	TbPYK inhibitor
CCc1ccc(NC(=O)Cn2c(=O)n(Cc3nc(C)no3)c(=O)c3cc4c(cc32)OCO4)cc1	nt	nt	3.1%	nt	nt	0.5%
O=C(N/C=C/c1ccco1)OCc1ccccc1	17.0	-4.1%	44.7µM*	-1.7%	0.8	-20.0%
Cc1cccc(S(=O)(=O)N2CCn3cccc3C2C)c1 (stereo not drawn)	nt	nt	44.7µM*	nt	nt	-0.9%
COc1cccc2c1OCC(C(=O)OCc1cccnc1)=C2	15.1	4.6%	-9.7%	-1.9%	14.8*	-0.7%
O=C(/C=C/Nc1ccccc1)c1ccccc1	29.4	-4.5%	97.8%	7.94µM*	26.9*	-21.7%
Cc1cccc(C2C=C(c3ccc(C)c(C)c3)Nc3nnnn32)c1 (stereo not drawn)	nt	nt	39.8µM*	nt	nt	0.7%
Cc1nc2cc(NC(=O)NCCC3=CCCCC3)ccc2o1	56.6*	-6.5%	-14.3%	2.1%	18.9*	-29.3%
COc1ccc(C2=NOC(C(=O)Nc3ccc(C(C)=O)cc3)C2)cc1OC (stereo not drawn)	74.8*	3.6%	10.6%	-1.0%	29.1*	-9.2%
O=C(NC(=S)Nc1cc(Cl)ccc1N1CCOCC1)c1ccc(-c2cccc(Cl)c2)o1	-3.6	0.1%	-16.8%	-1.9%	1.0	-6.6%
COc1ccc(C2C(C(=O)c3cccs3)=C(O)C(=O)N2c2cccc(C)n2)cc1 (stereo not drawn)	34.6	13.1%	-3.7%	3.6%	8.4	-2.7%
CCCc1nc2c(sc3nc4c(cc32)COC(C)(C)C4)c(=O)n1CCN(C)C	-13.3	4.5%	-4.2%	3.9%	8.3	5.4%
Cc1ccc(O)c(N=CC2=C(O)c3ccccc3C2=O)c1	108.5*	-24.7%	-25.5%	0.6%	32.6*	0.5%
N#CC1(c2ccccc2)CCN(C2CC(=O)N(c3cccc(F)c3)C2=O)CC1 (stereo not drawn)	-8.2	1.8%	44.7µM*	10.4%	-3.5	1.3%
O=C(CNC(=O)c1ccc(-c2ccccc2)cc1)OCc1ccc(Br)cc1	67.6*	-3.9%	-3.7%	0.0%	39.3*	-6.1%
COc1ccc(Cl)cc1NC(=O)NNC(=O)c1ccccn1	-1.0	nt	0.9%	0.5%	23.8*	5.7%
Cc1ccc(NN=C2c3ccccc3-c3ccccc32)cc1	69.7*	-13.9%	-24.6%	5.1%	48.3*	4.2%
O=C(Nc1ccc(N2CCOCC2)cc1)c1ccc([N+](=O)[O-])cc1	84.5*	-10.4%	53.5%	-7.4%	28.0*	6.6%
COc1ccc(C(=O)Nc2cccc3ccccc23)cc1	31.9	-6.0%	-17.2%	-0.7%	20.8*	-16.1%
N#C/C(=C\c1cc(Cl)c(OCc2ccc(Cl)cc2)c(Cl)c1)C(N)=O	52.7*	0.3%	0.5%	8.9%	29.8*	nt
CC(=O)Nc1ccc(S(=O)(=O)Nc2ccc(S(=O)(=O)Nc3nc(C)cc(C)n3)cc2)cc1	-5.0	?	2.3%	-0.1%	-5.1	2.3%
Cc1ccc(S(=O)(=O)Nc2ccc(Cl)cc2C(=O)c2ccc(F)cc2)cc1	-3.7	0.2%	10.4%	2.3%	-5.2	-2.2%

Compound activity (PubChem BioAssay)
